In all, about 650,000 compounds went through this assay and about 5,900 (0.91%) were called active. Cut-off read from the data, not from the text of the source: active = inhibition above about 50%; inactive = the rest. For the sample, actives were picked, then their nearest neighbours and some compounds at random.

This assay deals with Microphthalmia-associated transcription factor (Homo sapiens) (UniProt O75030). Description: MITF inhibitors, primary screen, biochemical, AlphaScreen, human (AID 1259374).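 Note: 0% = vehicle wells with protein.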 The following applies: AlphaScreen MITF homodimerization, bead proximity signal; at 2.6 µM; active compounds read high. In general terms: Alpha assays give light when donor and acceptor beads are brought close together.
Microphthalmia-associated transcription factor (Homo sapiens), sequence (O75030 whole entry, looked up): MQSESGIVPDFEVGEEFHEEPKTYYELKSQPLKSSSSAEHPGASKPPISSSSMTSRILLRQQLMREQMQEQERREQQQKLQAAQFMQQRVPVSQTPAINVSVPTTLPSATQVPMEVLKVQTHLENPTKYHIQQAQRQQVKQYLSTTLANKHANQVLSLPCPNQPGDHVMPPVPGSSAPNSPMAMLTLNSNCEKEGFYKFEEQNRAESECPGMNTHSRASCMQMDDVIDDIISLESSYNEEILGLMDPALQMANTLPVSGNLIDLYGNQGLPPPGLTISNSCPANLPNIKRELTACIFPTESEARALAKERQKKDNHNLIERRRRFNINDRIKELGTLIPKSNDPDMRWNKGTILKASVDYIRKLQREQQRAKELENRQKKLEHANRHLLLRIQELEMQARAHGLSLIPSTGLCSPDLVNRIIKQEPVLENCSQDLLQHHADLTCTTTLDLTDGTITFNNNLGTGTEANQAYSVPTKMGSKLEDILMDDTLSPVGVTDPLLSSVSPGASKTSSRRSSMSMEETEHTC
With `COC(=O)CSCC(=O)Nc1cc(C(F)(F)F)ccc1Cl`, the inhibition (usually the drop in the measured response relative to a control, in per cent) was 3.79% (inactive).

Consider `CCSc1ccccc1C(=O)N1CCN(c2ccc(-c3ccccn3)nn2)CC1`, for which the inhibition is 121% (active).

Turning to `COc1cc(Br)cc(CN2CCCN(C)CC2)c1O`, the inhibition was 7.81% (inactive).

With `O=C1NC(c2c(F)cccc2Cl)C(C(=O)c2cccs2)C(O)(C(F)(F)F)N1` (stereo not drawn), the inhibition was -3.71% (inactive).

`O=C(Nc1ccc2nsnc2c1NC(=O)c1ccc2nsnc2c1)c1ccc2nsnc2c1`: the inhibition is 1.05% (inactive).

In the case of `CC(Oc1ccc(Br)cc1)C(=O)N/N=C/c1ccccc1O` (stereo not drawn), the inhibition was -6.74% (inactive).

On to `CCC(CO)NCC(O)COCc1ccc(Cl)cc1` (stereo not drawn), for which the inhibition is -4.49% (inactive).

As for `COc1cc(CN2CCN(Cc3ccccc3Br)CC2)cc(OC)c1`, the inhibition was 89.3% (active).

Consider `CC(=O)c1cccc(N2C(=O)c3cccnc3C2=O)c1`, for which the inhibition is 50.6% (active).

With `COc1ccc(OC)c(CN2CCC3(CCC(CNC(C)=O)O3)CC2)c1` (stereo not drawn), the inhibition is -3.91% (inactive).

As to `Cc1ccccc1OCc1nnc(SCC(=O)NC(C)(C)C)n1C`, the inhibition was 11.7% (inactive).

As to `CCS(=O)(=O)N1CCN(c2cccc(Cl)c2)CC1`, the inhibition was -3.13% (inactive).

For `COc1cc(CN2CCN(c3nccn3C)CC2)cc(OC)c1`, the inhibition is 8.7% (inactive).

With `COC(=O)C1(C)NC(c2ccccc2OC)C2C(=O)N(c3ccccc3)C(=O)C21` (stereo not drawn), the inhibition is 17.7% (inactive).

Take `CC(=O)NS(=O)(=O)c1ccc(-c2ccc(C=C(C#N)C#N)o2)cc1`: the inhibition was 64.8% (active).

Take `COc1ccc(CN2CCN(Cc3cccc(Br)c3)CC2)c(OC)c1`: the inhibition is 72.2% (active).

In the case of `CCOc1cccc(C(=O)Nc2ccc3oc(-c4ccc(Cl)c(Cl)c4)nc3c2)c1`, the inhibition is 4.15% (inactive).

`COc1cccc(/C=C(\C#N)c2nc3ccc(C)cc3[nH]2)c1OC`: the inhibition was 7.46% (inactive).

For `O=c1c2ccccc2nc(/C=C\c2ccc(F)c(F)c2)n1-c1ccc(Cl)cc1[N+](=O)[O-]`, the inhibition is 1.53% (inactive).

Turning to `CCCCNC(=O)/C(=C/c1ccco1)NC(=O)c1ccccc1`, the inhibition was 5.66% (inactive).

With `COc1ccccc1N1C(=O)c2ccc(C(=O)NN3C(=O)c4ccccc4C3=O)cc2C1=O`, the inhibition is 11.1% (inactive).

`Cc1ccc(OCCCCNCCN2CCOCC2)c(Br)c1`: the inhibition is 65.7% (active).

For the molecule `Cc1nccn1CCNC(=O)Cn1nnnc1CN1CCCCCC1`, the inhibition was 0.85% (inactive).

Turning to `CCC(C)Oc1cccc(OCCN2CCN(C)CC2)c1` (stereo not drawn), the inhibition is -22.9% (inactive).

As to `Cc1ccc(NC(=O)c2cc3n(n2)C(C(F)(F)F)CC(c2ccc(Cl)c(Cl)c2)N3)cc1C` (stereo not drawn), the inhibition is 12.4% (inactive).

For the molecule `O=C(CSc1nc2ccsc2c(=O)n1-c1ccc(Cl)cc1)N1CCCC1`, the inhibition is -8.93% (inactive).

On to `COc1ccc(C(=O)NC(NC(=O)c2ccc(OC)cc2)c2cccc(OC)c2)cc1`, for which the inhibition is 9.45% (inactive).

As for `CCc1ccc(NC(=O)CS(=O)CC(=O)N2CCN(c3ccccc3F)CC2)cc1` (stereo not drawn), the inhibition was -10.3% (inactive).
